For eight compounds, AC50 and outcome results are on record in PubChem BioAssay (EPA / NIEHS).

For orientation: AC50 means the concentration giving half of the maximal activity seen.

Assay [1] has as its target human Peroxisome Proliferator-activated Receptor alpha (PPARa), PPARA (gene 5465) (UniProt Q07869). The assay can be described thus: ATG_PPARa_TRANS: Attagene TRANS-FACTORIAL HepG2 Assay for human Peroxisome Proliferator-activated Receptor alpha (PPARa) (AID 2283001).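 On AC50: potency for gain of reporter signal over DMSO so agonist or activator.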 The method in brief: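 Reporter transcripts quantified by RT-PCR plus capillary electrophoresis after 24 h treatment, fitted upward relative to DMSO. Cells: human HepG2 transiently carrying multiple GAL4-UAS reporter units driven by NR-Gal4 chimeras.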

Assay [2] addresses human Peroxisome Proliferator-activated Receptor delta (PPARd), PPARD (gene 5467) (UniProt Q03181). The experiment in a line: ATG_PPARd_TRANS: Attagene TRANS-FACTORIAL HepG2 Assay for human Peroxisome Proliferator-activated Receptor delta (PPARd) (AID 2283002). The method in brief: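 Read-out is induced reporter mRNA, quantified by RT-PCR with fluorescent labelling and capillary electrophoresis after 24 h dosing. Cells are HepG2 transiently carrying multiple GAL4-UAS reporter units driven by exogenous NR-GAL4 chimeras; DMSO serves as baseline.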

The target in assay [3] is human Retinoic Acid Receptor beta (RARb), RARB (gene 5915) (UniProt P10826). The assay can be described thus: ATG_RARb_TRANS: Attagene TRANS-FACTORIAL HepG2 Assay for human Retinoic Acid Receptor beta (AID 2283004). The method in brief:
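HepG2 cells were transiently transfected with GAL4-UAS reporter units that report activity of exogenous chimeric NR-Gal4 proteins, then exposed to compound for 24 h. Reporter mRNA was quantified by RT-PCR with capillary electrophoresis fluorescence, as gain of signal over DMSO.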

Assay [4] addresses Retinoic acid receptor alpha (Homo sapiens) (UniProt P10276). The assay can be described thus: ATG_RARa_TRANS: Attagene TRANS-FACTORIAL HepG2 Assay for human Retinoic Acid Receptor alpha (RARa) (AID 2283005). A digest of the protocol:
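Reporter transcripts, measured by RT-PCR with fluorescent labeling and capillary electrophoresis after 24 h dosing, reflect activity of an exogenous human RARa–GAL4 fusion in transiently transfected HepG2. Fitted for increase relative to DMSO.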

Assay [5] addresses Peroxisome proliferator-activated receptor gamma (Homo sapiens) (UniProt P37231). The experiment in a line: ATG_PPARg_TRANS: Attagene TRANS-FACTORIAL HepG2 Assay for human Peroxisome Proliferator-activated Receptor-gamma (PPARg) (AID 2283007). The method in brief:
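After 24 h of chemical exposure, transfected HepG2 cells carrying PPARγ-Gal4 chimera reporter constructs are lysed for RNA. Reporter transcripts are measured by RT-PCR and capillary electrophoresis with fluorescent labelling, and gain of signal is fitted versus DMSO.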

The target of assay [6] is Nuclear receptor subfamily 1 group I member 2 (Homo sapiens) (UniProt O75469). The experiment in a line: ATG_PXR_TRANS: Attagene TRANS-FACTORIAL HepG2 Assay for human Pregnane X Receptor (PXR) (AID 2283008). The method in brief: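 Trans-factorial format: exogenous NR-Gal4 fusion activity, not endogenous factor, in transfected human HepG2 liver cells. After 24 h dosing, RNA isolated, reverse-transcribed, amplified and resolved by capillary electrophoresis; induction scored versus DMSO.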

The target of assay [7] is human Retinoic Acid Receptor gamma (RARg), RARG (gene 5916) (UniProt P13631). The experiment in a line: ATG_RARg_TRANS: Attagene TRANS-FACTORIAL HepG2 Assay for human Retinoic Acid Receptor gamma (RARg) (AID 2283009). A digest of the protocol: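 Transactivation of exogenous RARg-Gal4 fusion measured as reporter transcript induction after 24 h in transfected HepG2 cells. RNA reverse-transcribed, amplified, fluorescently labeled and resolved by capillary electrophoresis; increase relative to DMSO.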

Assay [8] has as its target human RAR-related Orphan Receptor beta (RORb), RORB (gene 6096) (UniProt Q92753). The assay can be described thus: ATG_RORb_TRANS: Attagene TRANS-FACTORIAL HepG2 Assay for human RAR-related Orphan Receptor beta (RORb) (AID 2283010). The method in brief: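 Read-out is reporter mRNA induction, quantified by RT-PCR with fluorescent capillary electrophoresis, 24 h post-dose in transiently transfected HepG2 expressing exogenous NR-Gal4 chimera. Activity fitted upward versus DMSO.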

For assay [9], the target named is Retinoic acid receptor RXR-alpha (Homo sapiens) (UniProt P19793). The experiment in a line: ATG_RXRa_TRANS: Attagene TRANS-FACTORIAL HepG2 Assay for human Retinoid X Receptor alpha (RXRa) (AID 2283012). The method in brief: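 TRANS format reporting activity of exogenous RXRa-Gal4 chimera in transiently transfected HepG2, 24 h exposure. Reporter transcripts quantified by RT-PCR with capillary electrophoresis, with gain of signal scored relative to DMSO.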

The target in assay [10] is human Thyroid Receptor alpha (THRa1), THRA (gene 7067) (UniProt P10827). The experiment in a line: ATG_THRa1_TRANS: Attagene TRANS-FACTORIAL HepG2 Assay for human Thyroid Receptor alpha (THRa1) (AID 2283014). The method in brief:
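HepG2 cells transiently transfected with chimeric NR-Gal4 and GAL4-UAS reporter units, dosed 24 h. Reporter mRNA quantified by RT-PCR, fluorescent labeling, HpaI digestion and capillary electrophoresis; gain-of-signal fit versus DMSO.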

Assay [11] is described as follows: BSK_4H_Eotaxin3: BioMAP Diversity Plus: 4H Assay for Eotaxin 3 Biomarker Activity (AID 2283000; active means hit-call score of the fitted dose curve at least 0.9, where 1 is the maximum; inactive means score below 0.9;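 on outcome: CCL26 protein level quantified by ELISA in parallel with SRB cytotoxicity check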). The note with it: primary human endothelial cells (HUVEC); actives raise or lower the signal. The method in brief: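 Eotaxin-3 (CCL26) levels were measured by ELISA in HUVEC primary cultures 24 h post-dosing. Gain or loss of signal was fitted in both directions, with DMSO serving as baseline and negative control.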

Read-out in assay [12]: Intercellular Adhesion Molecule 1 (ICAM1), ICAM1 (gene 3383)
The assay can be described thus: BSK_3C_ICAM1: BioMAP Diversity Plus: 3C Assay for Intercellular Adhesion Molecule 1 (ICAM1) Biomarker Activity (AID 2283003; active means hit-call score of the fitted dose curve at least 0.9, where 1 is the maximum; inactive means score below 0.9). The note with it: primary human endothelial cells (HUVEC); actives raise or lower the signal. A digest of the protocol: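 ELISA readout of ICAM1 in human umbilical vein endothelial cells in the 3C system, taken 24 h post-dose. Gain or loss of signal versus DMSO was fitted in both directions, with SRB total-protein staining run in parallel.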

Assay [13] can be described thus: BSK_3C_Proliferation: Cell Proliferation Assessment in the BioMAP Diversity Plus: 3C Assay (AID 2283006; active means hit-call score of the fitted dose curve at least 0.9, where 1 is the maximum; inactive means score below 0.9;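 further: potency may reflect either rise or fall in cell number versus DMSO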). The note with it: primary human endothelial cells (HUVEC). A digest of the protocol: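 Proliferation as total protein: sulforhodamine B (0.1%) stain of TCA-fixed subconfluent human umbilical vein endothelial cells, absorbance 560 nm, 48 h after dosing. Activity fitted in both directions against DMSO baseline.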

Read-out in assay [14]: E-selectin (Homo sapiens) (UniProt P16581)
The experiment in a line: BSK_3C_Eselectin: BioMAP Diversity Plus: 3C Assay for Eselectin Biomarker Activity (AID 2283015; active means hit-call score of the fitted dose curve at least 0.9, where 1 is the maximum; inactive means score below 0.9;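 on outcome: cell surface E-selectin protein quantified by ELISA 24 h after dosing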). The note with it: primary human endothelial cells (HUVEC); actives raise or lower the signal. A digest of the protocol: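 Primary human umbilical vein endothelial cells (3C system), read 24 h after compound addition; E-selectin measured by ELISA. Bidirectional curve fitting against DMSO baseline; cytotoxicity by parallel SRB total-protein staining.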

Read-out in assay [15]: Interleukin-1 alpha (IL1a), IL1A (gene 3552)
The experiment in a line: BSK_BE3C_IL1a: BioMAP Diversity Plus: BE3C Assay for Interleukin-1 alpha (IL1a) Biomarker Activity (AID 2283016; active means hit-call score of the fitted dose curve at least 0.9, where 1 is the maximum; inactive means score below 0.9). As to conditions: primary human bronchial epithelial cells; actives raise or lower the signal. A digest of the protocol:
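IL-1a measured by ELISA after 24 h treatment of human primary bronchial epithelial cells, with gain or loss of signal fitted versus DMSO. Parallel cultures stained with SRB gauge overt cytotoxicity.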

Read-out in assay [16]: Monocyte Chemoattractant Protein-1 (MCP1), CCL2 (gene 6347)
The experiment in a line: BSK_4H_MCP1: BioMAP Diversity Plus: 4H Assay for Monocyte Chemoattractant Protein-1 (MCP1) Biomarker Activity (AID 2283018; active means hit-call score of the fitted dose curve at least 0.9, where 1 is the maximum; inactive means score below 0.9). As to conditions: primary human endothelial cells (HUVEC); actives raise or lower the signal. A digest of the protocol: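 ELISA of MCP-1 (CCL2) 24 h after chemical dosing of HUVEC in the BioMAP 4H system. Gain or loss versus DMSO fitted; parallel SRB staining (560 nm) tracked overt cytotoxicity.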

Read-out in assay [17]: Human Leukocyte Antigen - DR isotype (HLADR), HLA-DRA (gene 3122)
The experiment in a line: BSK_3C_HLADR: BioMAP Diversity Plus: 3C Assay for Human Leukocyte Antigen - DR isotype (HLADR) Biomarker Activity (AID 2283019; active means hit-call score of the fitted dose curve at least 0.9, where 1 is the maximum; inactive means score below 0.9;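 on outcome: ELISA of cell-surface HLA-DR on HUVEC 24 h after dosing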). The note with it: primary human endothelial cells (HUVEC); actives raise or lower the signal. The method in brief:
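HUVEC monoculture, HLA-DR measured by ELISA 24 h after chemical dosing. Fitted bidirectionally against DMSO baseline; parallel SRB staining assessed cytotoxicity, with 3C proliferation read by SRB at 48 h.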

Assay [18] addresses human RAR-related Orphan Receptor gamma (RORg), RORC (gene 6097) (UniProt P51449). The assay can be described thus: ATG_RORg_TRANS: Attagene TRANS-FACTORIAL HepG2 Assay for human RAR-related Orphan Receptor gamma (RORg) (AID 2283011). A digest of the protocol:
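HepG2 cells transiently transfected with GAL4-UAS reporter units and chimeric RORg-Gal4 construct; after 24 h chemical exposure, reporter mRNA measured by RT-PCR with fluorescent capillary electrophoresis, gain of signal fitted against DMSO.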

The target in assay [19] is human Retinoid X Receptor beta (RXRb), RXRB (gene 6257) (UniProt P28702). The experiment in a line: ATG_RXRb_TRANS: Attagene TRANS-FACTORIAL HepG2 Assay for human Retinoid X Receptor beta (RXRb) (AID 2283013). A digest of the protocol:
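Readout is reporter transcript induction after 24 h dosing. It is measured by RT-PCR of total RNA followed by fluorescent capillary electrophoresis. HepG2 liver cells carry transfected multiple reporter units driven by an exogenous RXRb-Gal4 fusion; activity is relative to DMSO.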

Read-out in assay [20]: Monocyte Chemoattractant Protein-1 (MCP1), CCL2 (gene 6347)
The experiment in a line: BSK_3C_MCP1: BioMAP Diversity Plus: 3C Assay for Monocyte Chemoattractant Protein-1 (MCP1) Biomarker Activity (AID 2283017; active means hit-call score of the fitted dose curve at least 0.9, where 1 is the maximum; inactive means score below 0.9). The note with it: primary human endothelial cells (HUVEC); actives raise or lower the signal. The method in brief:
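Human umbilical vein endothelial cells (3C system) exposed to chemicals for 24 h; MCP-1 quantified by ELISA against the DMSO baseline with bidirectional fitting, and parallel SRB staining used to assess cytotoxicity.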

Several values for one entry are separate records, joined by “and”; a condition that tells them apart may be missing. Equal values may be shown once. Records with an inconclusive call do not appear. Activity calls are given as the source filed them. How the source made its calls, unless noted: active means hit-call score of the fitted dose curve at least 0.9, where 1 is the maximum; inconclusive means response in the unintended direction; inactive means score below 0.9.

Sequence of human Peroxisome Proliferator-activated Receptor delta (PPARd), PPARD (gene 5467) (Q03181 whole entry, looked up, the tested form may be a part): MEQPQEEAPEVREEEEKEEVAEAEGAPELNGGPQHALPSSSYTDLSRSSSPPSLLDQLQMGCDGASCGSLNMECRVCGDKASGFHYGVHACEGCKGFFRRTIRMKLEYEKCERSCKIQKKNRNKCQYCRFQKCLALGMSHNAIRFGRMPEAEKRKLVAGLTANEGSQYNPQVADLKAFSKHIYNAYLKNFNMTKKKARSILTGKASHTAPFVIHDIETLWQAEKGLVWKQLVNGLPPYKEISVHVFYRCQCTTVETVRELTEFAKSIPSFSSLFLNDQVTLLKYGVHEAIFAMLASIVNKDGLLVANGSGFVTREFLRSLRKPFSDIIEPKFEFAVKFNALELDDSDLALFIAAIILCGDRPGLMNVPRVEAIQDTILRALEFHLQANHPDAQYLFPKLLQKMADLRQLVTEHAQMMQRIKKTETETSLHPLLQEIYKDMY
Sequence of Nuclear receptor subfamily 1 group I member 2 (Homo sapiens) (O75469 whole entry, looked up, the tested form may be a part): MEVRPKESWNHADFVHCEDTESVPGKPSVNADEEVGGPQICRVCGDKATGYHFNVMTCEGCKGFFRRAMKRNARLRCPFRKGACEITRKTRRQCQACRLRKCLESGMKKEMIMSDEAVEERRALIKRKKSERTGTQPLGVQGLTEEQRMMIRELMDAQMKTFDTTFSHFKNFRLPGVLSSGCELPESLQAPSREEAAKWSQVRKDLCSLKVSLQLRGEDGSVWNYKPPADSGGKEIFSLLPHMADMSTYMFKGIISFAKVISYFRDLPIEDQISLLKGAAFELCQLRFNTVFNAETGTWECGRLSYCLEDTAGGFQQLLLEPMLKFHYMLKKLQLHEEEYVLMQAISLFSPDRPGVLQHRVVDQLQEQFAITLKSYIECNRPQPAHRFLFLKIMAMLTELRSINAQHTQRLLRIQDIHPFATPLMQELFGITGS
Sequence of human Peroxisome Proliferator-activated Receptor alpha (PPARa), PPARA (gene 5465) (Q07869 whole entry, looked up, the tested form may be a part): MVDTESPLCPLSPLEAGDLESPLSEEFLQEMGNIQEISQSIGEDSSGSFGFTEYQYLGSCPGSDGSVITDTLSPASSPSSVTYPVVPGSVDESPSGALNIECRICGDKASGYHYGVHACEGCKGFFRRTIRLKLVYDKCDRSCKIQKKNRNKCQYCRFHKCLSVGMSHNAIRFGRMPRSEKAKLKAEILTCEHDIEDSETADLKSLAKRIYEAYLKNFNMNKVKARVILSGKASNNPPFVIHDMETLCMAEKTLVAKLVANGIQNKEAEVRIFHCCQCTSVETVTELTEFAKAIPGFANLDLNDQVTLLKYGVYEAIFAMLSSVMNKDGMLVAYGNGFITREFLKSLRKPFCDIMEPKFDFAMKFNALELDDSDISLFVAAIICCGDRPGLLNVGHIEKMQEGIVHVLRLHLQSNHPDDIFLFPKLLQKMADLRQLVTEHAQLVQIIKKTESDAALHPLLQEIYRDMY
Sequence of E-selectin (Homo sapiens) (P16581 whole entry, looked up): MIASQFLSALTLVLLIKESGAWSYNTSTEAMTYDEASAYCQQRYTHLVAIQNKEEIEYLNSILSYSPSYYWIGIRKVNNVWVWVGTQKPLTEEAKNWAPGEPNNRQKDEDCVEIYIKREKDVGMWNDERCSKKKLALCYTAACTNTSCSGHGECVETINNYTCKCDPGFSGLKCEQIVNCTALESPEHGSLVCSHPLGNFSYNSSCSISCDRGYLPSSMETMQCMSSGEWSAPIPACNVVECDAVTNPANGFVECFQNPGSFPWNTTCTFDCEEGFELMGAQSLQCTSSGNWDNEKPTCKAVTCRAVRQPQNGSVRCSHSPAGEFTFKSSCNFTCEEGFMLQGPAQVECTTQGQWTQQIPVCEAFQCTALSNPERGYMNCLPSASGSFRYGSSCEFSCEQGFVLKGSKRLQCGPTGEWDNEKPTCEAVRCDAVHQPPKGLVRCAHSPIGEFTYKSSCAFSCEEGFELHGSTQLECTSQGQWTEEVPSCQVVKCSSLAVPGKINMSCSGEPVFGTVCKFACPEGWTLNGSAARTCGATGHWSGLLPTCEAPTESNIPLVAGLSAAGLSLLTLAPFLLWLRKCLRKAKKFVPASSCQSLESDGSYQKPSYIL
Sequence of Peroxisome proliferator-activated receptor gamma (Homo sapiens) (P37231 whole entry, looked up, the tested form may be a part): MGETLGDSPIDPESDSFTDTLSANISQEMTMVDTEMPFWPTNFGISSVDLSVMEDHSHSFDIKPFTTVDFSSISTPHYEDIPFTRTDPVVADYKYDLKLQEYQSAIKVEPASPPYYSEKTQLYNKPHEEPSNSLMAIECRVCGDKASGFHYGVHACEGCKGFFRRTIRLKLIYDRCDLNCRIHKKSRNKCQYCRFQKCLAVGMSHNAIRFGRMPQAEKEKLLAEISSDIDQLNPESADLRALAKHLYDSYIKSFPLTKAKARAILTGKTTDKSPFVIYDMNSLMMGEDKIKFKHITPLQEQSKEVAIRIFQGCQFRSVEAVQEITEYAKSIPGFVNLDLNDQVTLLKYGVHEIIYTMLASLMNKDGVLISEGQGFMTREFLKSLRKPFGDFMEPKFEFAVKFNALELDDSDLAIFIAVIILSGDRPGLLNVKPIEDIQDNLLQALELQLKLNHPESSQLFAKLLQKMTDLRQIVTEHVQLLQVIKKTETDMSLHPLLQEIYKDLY
Sequence of human Thyroid Receptor alpha (THRa1), THRA (gene 7067) (P10827 whole entry, looked up, the tested form may be a part): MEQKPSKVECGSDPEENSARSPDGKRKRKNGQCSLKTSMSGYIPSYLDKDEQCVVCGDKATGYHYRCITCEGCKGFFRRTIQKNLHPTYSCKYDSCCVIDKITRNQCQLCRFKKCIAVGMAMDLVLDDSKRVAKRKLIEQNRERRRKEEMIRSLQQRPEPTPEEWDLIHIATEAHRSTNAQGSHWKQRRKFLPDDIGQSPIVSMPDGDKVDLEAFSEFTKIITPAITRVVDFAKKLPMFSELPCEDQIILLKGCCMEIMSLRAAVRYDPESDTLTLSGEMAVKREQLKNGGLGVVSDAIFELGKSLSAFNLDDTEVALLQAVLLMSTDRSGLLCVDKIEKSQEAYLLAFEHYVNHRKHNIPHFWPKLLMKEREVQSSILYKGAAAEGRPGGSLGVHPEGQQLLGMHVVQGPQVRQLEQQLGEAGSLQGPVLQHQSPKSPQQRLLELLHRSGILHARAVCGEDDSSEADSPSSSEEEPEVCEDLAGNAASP
Sequence of human Retinoid X Receptor beta (RXRb), RXRB (gene 6257) (P28702 whole entry, looked up, the tested form may be a part): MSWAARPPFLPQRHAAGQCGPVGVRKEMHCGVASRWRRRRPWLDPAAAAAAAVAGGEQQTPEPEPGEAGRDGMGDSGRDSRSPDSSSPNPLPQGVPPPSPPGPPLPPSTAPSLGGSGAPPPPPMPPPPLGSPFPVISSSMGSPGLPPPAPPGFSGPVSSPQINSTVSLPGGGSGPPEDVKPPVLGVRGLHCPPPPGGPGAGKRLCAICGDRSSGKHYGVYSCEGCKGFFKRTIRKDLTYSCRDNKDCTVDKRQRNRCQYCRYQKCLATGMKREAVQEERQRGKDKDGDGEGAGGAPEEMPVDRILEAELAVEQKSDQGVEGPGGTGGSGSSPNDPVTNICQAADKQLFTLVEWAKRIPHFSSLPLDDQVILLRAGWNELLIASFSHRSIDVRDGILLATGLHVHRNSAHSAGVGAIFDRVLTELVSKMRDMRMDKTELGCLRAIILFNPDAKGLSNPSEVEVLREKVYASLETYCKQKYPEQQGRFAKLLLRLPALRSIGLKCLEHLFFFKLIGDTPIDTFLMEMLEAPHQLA
Sequence of Retinoic acid receptor RXR-alpha (Homo sapiens) (P19793 whole entry, looked up, the tested form may be a part): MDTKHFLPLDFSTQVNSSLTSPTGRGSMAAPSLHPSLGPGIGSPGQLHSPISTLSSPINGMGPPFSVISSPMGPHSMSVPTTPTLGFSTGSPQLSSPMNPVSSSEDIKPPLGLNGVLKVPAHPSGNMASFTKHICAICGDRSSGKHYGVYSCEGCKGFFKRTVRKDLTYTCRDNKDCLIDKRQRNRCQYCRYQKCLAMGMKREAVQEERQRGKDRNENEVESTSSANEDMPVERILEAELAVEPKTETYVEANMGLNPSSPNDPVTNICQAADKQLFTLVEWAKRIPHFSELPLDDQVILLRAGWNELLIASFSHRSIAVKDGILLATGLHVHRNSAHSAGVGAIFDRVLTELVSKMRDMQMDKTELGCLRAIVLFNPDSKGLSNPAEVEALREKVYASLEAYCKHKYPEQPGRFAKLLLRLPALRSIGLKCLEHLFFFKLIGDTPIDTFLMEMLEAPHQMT
Sequence of Retinoic acid receptor alpha (Homo sapiens) (P10276 whole entry, looked up, the tested form may be a part): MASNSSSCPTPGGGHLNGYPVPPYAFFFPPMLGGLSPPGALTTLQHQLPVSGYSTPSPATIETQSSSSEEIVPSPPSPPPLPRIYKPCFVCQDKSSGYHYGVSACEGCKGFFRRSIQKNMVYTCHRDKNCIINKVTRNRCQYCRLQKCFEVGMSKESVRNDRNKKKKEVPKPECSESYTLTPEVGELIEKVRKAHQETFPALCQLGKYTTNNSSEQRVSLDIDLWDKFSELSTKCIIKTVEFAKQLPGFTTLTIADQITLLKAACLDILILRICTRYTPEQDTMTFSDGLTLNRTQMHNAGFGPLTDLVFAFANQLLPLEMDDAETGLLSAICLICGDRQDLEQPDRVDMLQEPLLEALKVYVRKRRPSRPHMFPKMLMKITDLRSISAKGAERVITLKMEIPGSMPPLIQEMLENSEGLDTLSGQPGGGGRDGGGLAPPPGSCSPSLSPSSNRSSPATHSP
Sequence of human Retinoic Acid Receptor gamma (RARg), RARG (gene 5916) (P13631 whole entry, looked up, the tested form may be a part): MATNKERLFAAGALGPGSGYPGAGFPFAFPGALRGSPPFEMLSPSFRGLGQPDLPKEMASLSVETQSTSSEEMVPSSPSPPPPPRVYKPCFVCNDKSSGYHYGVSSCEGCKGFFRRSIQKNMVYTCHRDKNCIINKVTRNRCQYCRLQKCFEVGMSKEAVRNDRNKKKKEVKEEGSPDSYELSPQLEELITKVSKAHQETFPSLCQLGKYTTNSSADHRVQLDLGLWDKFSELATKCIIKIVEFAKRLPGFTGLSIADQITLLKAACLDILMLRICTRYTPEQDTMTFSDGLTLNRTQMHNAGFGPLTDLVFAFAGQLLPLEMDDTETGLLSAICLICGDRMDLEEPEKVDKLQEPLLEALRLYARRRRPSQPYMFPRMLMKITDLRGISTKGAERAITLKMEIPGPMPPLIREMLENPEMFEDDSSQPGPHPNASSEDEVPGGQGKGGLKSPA

`Cc1cc(O)c2c(c1)C(=O)c1cc(O)cc(O)c1C2=O`: the concentration at half-maximal activity (AC50) in [1] is 27.5 µM (active); in assay [5] it was 9.51 µM (active); in assay [6], 6.34 µM (active); in [10], 12.6 µM (active). Also, the result in [2], in assay [3], in [4], in assay [7], in assay [8] and in [9] was inactive.

Regarding `CCCCC1CCCCC(=O)O1` (configuration not stated), the result in [1], in [2], in assay [4], in assay [6], in assay [7] and in assay [9] was inactive. Besides, the AC50 in assay [5] was 47.4 µM (active).

In the case of `O=C(O)C(F)(F)OC(F)(F)C(F)(F)OC(F)(F)C(F)(F)C(F)(F)C(F)(F)F`, the result in assay [11], in assay [12], in assay [14], in assay [16] and in [17] was inactive. Moreover, the half-maximal activity concentration (AC50) in assay [13] is 54.5 µM (active) and 48.8 µM (active); in assay [15] it was 50.4 µM (active) and 55.2 µM (active).

`CCCC(O)C(CC)CO` (configuration not stated): the call in assay [1] and in [2] was inactive.

Consider `CCCCCCCCCCCCCCCCCC(=O)OCCCCCCCCCCCCCC(C)C`, for which the compound was called inactive in assay [1], in assay [2], in assay [5], in assay [6], in assay [18] and in assay [9]. The result in assay [19] and in assay [10] was inactive.

On to `O=S(=O)(O)CCCN1CCOCC1`, for which the compound was called inactive in assay [1], in assay [2], in assay [5], in assay [6], in [9] and in assay [19].

In the case of `COc1ccc(OC)cc1`, the compound was called inactive in [1], in [2], in assay [5] and in [18].

In the case of `c1ccc(Sc2ccccc2)cc1`, the AC50 in assay [11] is 30.7 µM (active); in [13], 27.6 µM (active); in [19], 100 µM (active); in assay [14] it was 29.9 µM (active); in assay [15] it was 33.2 µM (active); in assay [20], 29.1 µM (active). For the same compound, the AC50 in [16] was 20 µM (active); in assay [17], 30.3 µM (active). In addition, the outcome in assay [12], in [5], in [6], in [9] and in assay [10] was inactive.
